Compounds with a hit are over-represented: about 10% of the library has one in this group of screens.
SARS PLP yeast: qHTS of Yeast-based Assay for SARS-CoV PLP | 0.19% of 330,000 active | Potency, µM (highest dose often 32.9 µM), most hits filed as activators | S. cerevisiae expressing SARS-CoV PLpro, growth rescue; further: nearly all actives have a fitted effect of over 55% in size
Pf growth 48h: Primary qHTS for delayed death inhibitors of the malarial parasite plastid, 48 hour incubation; P. falciparum luciferase growth in erythrocytes, 48 h; 5.9% of 310,000 active; Potency, µM (top dose mostly 28.7 µM), actives largely listed as inhibitors; AID 504832, 2011; active means well fitted inhibition curve with a large enough effect; inconclusive means small, poorly fitted or top-dose-only effect, or another doubt; inactive means no such curve, though single readings can be large or run the other way
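In quantitative HTS format, infected erythrocytes bearing luciferase-reporter parasites were treated for a single generation at 37 C. Luminescence after adding detection reagent served as the growth measure.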
Pf growth 96h: Primary qHTS for delayed death inhibitors of the malarial parasite plastid, 96 hour incubation. P. falciparum luciferase reporter growth, 96 h. Potency, µM (titrated, usually from 28.7 µM), most hits filed as inhibitors. 6.9% of 320,000 active; active means well fitted inhibition curve with a large enough effect; inconclusive means small, poorly fitted or top-dose-only effect, or another doubt; inactive means no such curve, though single readings can be large or run the other way
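Luminescence readout: decreased luciferase signal marks inhibited growth of reporter-expressing P. falciparum in infected red cells (2% hematocrit, 0.05% parasitemia final), exposed to compound two generations (96 h, 37 C, 5% CO2).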
NS1 function inh: qHTS Assay for Inhibitors of Influenza NS1 Protein Function; AID 2326, 2010; Potency, µM (top dose mostly 46.1 µM); 0.4% of 270,000 active; further: actives are rising curves; nearly all actives have a fitted effect of over 50% in size
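In this qHTS, NS1 from influenza A is expressed in budding yeast, where it slows growth. Cells are switched from glucose to 2% galactose medium (pH 6.0, -URA), treated with compound, and growth recovery is read at OD600.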
Of the large screens only hits and unclear results are named; the others gave an inactive call; ! = not active in a repeat. Unless noted, the call rests on the fitted dose curve.

CCn1c(N)nc2c1c(=O)n(C)c(=O)n2C	none
CC(c1nccs1)N(C)c1nc2nonc2nc1N(C)C (stereo unspecified)	Pf growth 96h 13µM
CCN1CCN(c2nc3c(c(=O)[nH]c(=O)n3C)n2CCCSc2ncccn2)CC1	Pf growth 96h inconclusive
O=C(c1ccc(Oc2ccc([N+](=O)[O-])cc2)cc1)N1CCCCCC1	none
CCN(CC(=O)Nc1ccc(OC)cc1)C(=O)CSCc1c(C)noc1C	none (no result: NS1 function inh)
CSc1cccc(CN2CCCC(C(=O)Nc3cccc(-n4cccn4)c3)C2)c1 (stereo unspecified)	none
CCCCCCCC(=O)Nc1cc(C(=O)NCc2ccc(C)cc2)ccc1N1CCC2(CC1)CC(c1ccccc1)=NO2	Pf growth 96h inconclusive
COC(=O)C1=C(C)Nc2ncnn2C1c1ccc(OC(=O)c2ccccc2)cc1 (stereo unspecified)	Pf growth 96h inconclusive
Cc1cc(OCC(=O)N2CCOCC2)ccc1[N+](=O)[O-]	none
COc1ccccc1C1(CC(=O)N2CCCCC2)CCOC(C(C)C)C1 (stereo unspecified)	Pf growth 96h 14.7µM (no result: Pf growth 48h)
Cc1ccc(-c2nc3c(c(SCC(=O)N4CCOCC4)n2)Cc2c(CO)cnc(C)c2O3)cc1	Pf growth 48h 7.4µM
COc1ccc(NC(=O)CCN2CC(C)OC(C)C2)c(OC)c1 (stereo unspecified)	Pf growth 48h inconclusive
CN(C)S(=O)(=O)c1cccc(NC(=O)c2cccc(N3C(=O)CCC3=O)c2)c1	Pf growth 48h inconclusive (no result: NS1 function inh)
CCOC(=O)C1=C(CSc2nc3ccccc3s2)NC(=O)NC1c1ccc(OC)cc1 (stereo unspecified)	Pf growth 96h inconclusive
COc1ccc(C(=O)NC(=S)N(C)C2CCCCC2)cc1Br	Pf growth 48h inconclusive, Pf growth 96h 3.7µM (no result: SARS PLP yeast)
COc1ccccc1-c1nnc(SCC(=O)c2c(N)n(C3CC3)c(=O)[nH]c2=O)n1C	Pf growth 48h inconclusive, Pf growth 96h 12µM (no result: NS1 function inh)
Cc1ccc(-c2[nH]c3ccccc3c2SCCNC(=O)c2cc3ccccc3oc2=O)cc1	Pf growth 48h inconclusive, Pf growth 96h 5.9µM, NS1 function inh inconclusive
Cc1cc(F)ccc1NC(=O)C1CSC2(C)CCC(=O)N12 (stereo unspecified)	none (no result: NS1 function inh)
CCCCCC(=O)Nc1nc(C)c(-c2csc(Nc3ccccc3OCC)n2)s1	Pf growth 48h inconclusive, Pf growth 96h inconclusive
CCCCC1=NN(C(=O)c2ccco2)C(O)(C(F)(F)F)C1 (stereo unspecified)	none
NC(=O)c1ccccc1OCC(=O)N1CCc2ccccc2C1	none
CC1=CC(C)(C)Nc2ccc(OC(=O)CCN3C(=O)c4ccccc4C3=O)cc21	SARS PLP yeast inconclusive, Pf growth 48h 13µM
CCCc1cc(C(=O)Nc2cccnc2Cl)no1	Pf growth 96h 11.7µM (no result: Pf growth 48h)
CCCOc1ccccc1NC(=O)Nc1ccccc1Cl	Pf growth 96h 8.3µM (no result: NS1 function inh)
C/C(=N\NC(=O)c1cccc(S(=O)(=O)N2CCOCC2)c1)c1ccc(OC(F)F)cc1	Pf growth 48h inconclusive (no result: NS1 function inh)
COc1ccc(C(CNC(=O)C(CCSC)NC(=O)c2ccccc2OC)N2CCCCC2)cc1 (stereo unspecified)	Pf growth 48h inconclusive, Pf growth 96h 11.7µM
CCc1cccc(C)c1N=Cc1c(O)c2ccccc2oc1=O	Pf growth 48h 13µM
CC(C)SC1=NC(C)(C)C=C(/C=C/c2c(Cl)cccc2Cl)N1	Pf growth 96h 3.3µM (no result: Pf growth 48h)
COC(=O)[C@@H](N)Cc1ccc(O)c(O)c1	Pf growth 48h inconclusive, Pf growth 96h 9.5µM! (no result: SARS PLP yeast)
CCOc1ccc2[nH]c(=O)c(CN(Cc3ccco3)Cc3nnnn3Cc3ccccc3)cc2c1	none
O=C(O)c1cccc(S(=O)(=O)N2CCN(Cc3ccc4c(c3)OCO4)CC2)c1	none
CCOC(=O)[C@H]1[C@H]2COc3ccc(Br)cc3[C@@H]2N2C(=O)c3cc(OC)c(OC)cc3NC(=O)[C@@]12C	Pf growth 48h 9.28µM, Pf growth 96h inconclusive (no result: NS1 function inh)
COc1ccccc1CCC(=O)NNC(=O)c1cccs1	none (no result: Pf growth 48h, Pf growth 96h, NS1 function inh)
CCN1CCN(Cc2ccc(NC(=O)c3ccc(C)c(NC(=O)C[C@@H]4NC(=O)[C@H](Cc5ccccc5)NC4=O)c3)cc2C(F)(F)F)CC1	Pf growth 48h inconclusive, Pf growth 96h inconclusive
Cc1nc2sccn2c(=O)c1CCN1CCC(=C(c2ccc(F)cc2)c2ccc(F)cc2)CC1	Pf growth 48h 10µM, Pf growth 96h 10µM
CCC(=O)c1ccc(OCC(=O)OCC(=O)c2cc(C)n(C)c2C)cc1	Pf growth 48h inconclusive, Pf growth 96h 13µM
COCCN(C(=O)COC(=O)CCSc1ccc(F)cc1)c1c(N)n(Cc2ccccc2)c(=O)[nH]c1=O	Pf growth 48h inconclusive (no result: NS1 function inh)
CCn1cc(Cl)c(C(=O)Nc2cccc(C(F)(F)F)c2)n1	Pf growth 96h 2.6µM (no result: NS1 function inh)
CC(NC(=O)COc1cc(=O)n(C)c2ccccc12)c1ccc2c(c1)OCCO2 (stereo unspecified)	Pf growth 96h 8.3µM
CCC1SC2=NC(C)=C(C(=O)OCCOC)C(/C=C/c3ccccc3OC)N2C1=O (stereo unspecified)	Pf growth 48h inconclusive, NS1 function inh inconclusive
COc1cc2c(=O)n(CCC(=O)NCC3CCCO3)c(=O)n(CC(=O)c3ccc(Cl)cc3)c2cc1OC (stereo unspecified)	none (no result: NS1 function inh)
O=c1c2sccc2nc(SCc2cc(=O)n3ccccc3n2)n1Cc1ccccn1	Pf growth 96h inconclusive
Cc1cccc(C(=O)Oc2ccccc2C2C[C@]3(C)CC(=O)NC3N2C(=O)c2cccc(C)c2)c1 (stereo partly specified)	Pf growth 96h 5.9µM (no result: Pf growth 48h)
COCCCN(C(=S)NC(=O)C12CC3CC(CC(C3)C1)C2)c1c(N)n(Cc2ccccc2)c(=O)[nH]c1=O	Pf growth 48h inconclusive, Pf growth 96h inconclusive
CCCN(CC1CC1)C(=O)COC(=O)c1[nH]c(C)c(C(=O)OCC)c1C	Pf growth 96h 11.7µM (no result: Pf growth 48h)
CCN1CCN(c2ccc(S(=O)(=O)N3CCCCC3)cc2NC(=O)c2ccc(F)cc2)CC1	Pf growth 48h inconclusive, Pf growth 96h 9.28µM
CCn1cc[n+](C)c1P(c1ccccc1)c1ccccc1	Pf growth 48h 1.3µM, Pf growth 96h inconclusive
CN1CCC(Nc2ncc3ncnc(Nc4ccc(F)c(Cl)c4)c3n2)CC1	Pf growth 48h 1.7µM, Pf growth 96h 3.4µM (no result: SARS PLP yeast, NS1 function inh)
CCOC(=O)CN(C(=O)CSc1nnc2c(n1)[nH]c1ccc(F)cc12)c1ccccc1	Pf growth 48h 13.1µM
Cc1nc2scc(C)n2c(=O)c1S(=O)(=O)Nc1ccc(OC(F)(F)F)cc1	none
COc1ccc2nc(C)c3c(c2c1)OC(C(C)(Cl)Br)C3 (stereo unspecified)	none
O=C(CN(CC1CCCO1)C(=O)CCC(=O)Nc1nccs1)NCC1CCCO1 (stereo unspecified)	Pf growth 96h 13µM
COc1ccc2c(c1)nc1n2CN(CC2CCCO2)CN1Cc1ccccc1 (stereo unspecified)	Pf growth 48h 9.3µM, Pf growth 96h 12µM
COc1ccc(S(=O)(=O)N2CCC(C(=O)Oc3cccc(C)c3)CC2)cc1OC	none
Cn1cc(CN2CCC(C(O)c3cccs3)CC2)c(-c2cccc(Cl)c2)n1 (stereo unspecified)	Pf growth 48h 9.3µM, Pf growth 96h inconclusive
CC(C)(C)C1CCC(OC(=O)c2cncc(Br)c2)CC1 (stereo unspecified)	none (no result: NS1 function inh)
CCCc1nc2ccc(NC(=O)c3cccs3)cc2c(=O)n1Cc1ccccc1Cl	Pf growth 48h 1.9µM, Pf growth 96h inconclusive

High-throughput results: PubChem, National Center for Advancing Translational Sciences (NCATS)
